Source: PubChem BioAssay (Tox21)
Records with an inconclusive call do not appear. Active and inactive are the calls of the source. Unless noted, calls follow the shape of the full dose curve.

Assays:
[1] = Nuclear factor erythroid 2-related factor 2/antioxidant responsive element (Nrf2/ARE) small molecule agonists: qHTS cell viability counter screen in human keratinocytes (AID 1919968; active = well fitted curve in the direction sought with a large enough effect in the repeat runs; an effect the other way counts as inactive or inconclusive; also: nearly all actives have a fitted effect of over 55% in size)
Outline: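 HaCaT ARE reporter line, 1,500 cells/well; 5 h settle, 37 C/5% CO2; cpd in DMSO pinned; 23 h exposure; CellTiter-Fluor, 1 h; fluorescence.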

[2] = Nuclear factor erythroid 2-related factor 2/antioxidant responsive element (Nrf2/ARE) small molecule agonists: luciferase reporter gene qHTS assay in human keratinocytes (AID 1919969); also: nearly all actives have a fitted effect of over 35% in size
[3] = target: Gonadotropin-releasing hormone receptor (Homo sapiens) (UniProt P30968); experiment: Human gonadotropin-releasing hormone receptor (GnRHR) small molecule agonists, calcium flux assay in GnRHR-HEK293 cells (AID 1920063); also: nearly all actives have a fitted effect of over 35% in size
Chain of Gonadotropin-releasing hormone receptor (Homo sapiens) (P30968 whole entry, looked up): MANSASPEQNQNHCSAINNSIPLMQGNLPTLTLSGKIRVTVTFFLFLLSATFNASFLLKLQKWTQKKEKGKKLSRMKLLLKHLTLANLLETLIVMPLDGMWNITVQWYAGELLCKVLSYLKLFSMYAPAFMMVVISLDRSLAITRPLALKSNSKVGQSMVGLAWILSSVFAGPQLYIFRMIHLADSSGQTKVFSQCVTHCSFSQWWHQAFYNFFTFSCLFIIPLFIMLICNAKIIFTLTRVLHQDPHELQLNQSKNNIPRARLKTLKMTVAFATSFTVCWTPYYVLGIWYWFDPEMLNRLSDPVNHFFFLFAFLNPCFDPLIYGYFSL
Outline: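 GnRHR-HEK293, 1500 cells/well, 18 h 37 C/5% CO2; Ca dye 1 h 37 C; cpd pinned (DMSO), agonist mode; kinetic FL 480/540, 3 min, 1 s reads; 15 conc, n=3.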

[4] = target: KiSS-1 receptor (Homo sapiens) (UniProt Q969F8); experiment: Human kisspeptin (KISS1R) small molecule agonists, calcium flux assay in KISS1R-HEK293 cells (AID 1920064; active = well fitted curve in the direction sought with a large enough effect in the repeat runs; an effect the other way counts as inactive or inconclusive)
Chain of KiSS-1 receptor (Homo sapiens) (Q969F8 whole entry, looked up): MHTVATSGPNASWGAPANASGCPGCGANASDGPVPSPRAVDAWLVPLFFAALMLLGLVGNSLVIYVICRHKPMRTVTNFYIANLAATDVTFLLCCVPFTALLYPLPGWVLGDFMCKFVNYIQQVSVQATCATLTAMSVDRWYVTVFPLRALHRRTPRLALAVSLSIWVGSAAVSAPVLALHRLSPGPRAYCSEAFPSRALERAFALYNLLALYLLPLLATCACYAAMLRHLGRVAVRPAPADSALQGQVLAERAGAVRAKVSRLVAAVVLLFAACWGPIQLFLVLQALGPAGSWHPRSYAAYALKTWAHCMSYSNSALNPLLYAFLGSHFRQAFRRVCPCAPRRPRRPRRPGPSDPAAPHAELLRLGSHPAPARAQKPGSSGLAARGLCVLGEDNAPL
Outline: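 Stable human KISS1R HEK293 line; 18 h plating, 37 C/5% CO2; calcium dye 1 h 37 C; compound pin transfer; kinetic fluorescence Ex/Em 480/540, 3 min.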

[5] = G protein-coupled receptor (GPCR) small molecule agonists, calcium flux assay: HEK293 wild type cell line counter screen (AID 1920065)
Outline: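 Kinetic fluorescence at Ex/Em 480/540, recorded every second over 3 min, served as the read-out after compound addition. Each compound was tested at 15 concentrations in triplicate on cells pre-loaded with calcium dye for 1 h.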

[6] = p53 small molecule agonists, cell-based qHTS assay with human liver microsomes (AID 1963577);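 also: p53 response element beta-lactamase reporter cells with liver microsomes plus NADPH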
Outline: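 p53RE-bla cells; 5 h settle, 37 C/5% CO2; cpd + HLM 0.5 mg/mL + NADPH 0.5 mg/mL (final); 16 h 37 C; LiveBLAzer 2 h RT dark; fluorescence readout.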

[7] = p53 small molecule agonists, cell-based qHTS assay with rat liver microsomes (AID 1963578)
Outline: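 Rat liver microsome activation: microsomes 0.5 mg/mL, NADPH 0.5 mg/mL final; p53RE-bla cells, 16 h 37 C; LiveBLAzer readout, 2 h RT dark.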

[8] = p53 small molecule agonists, cell-based qHTS assay with human liver microsomes: qHTS cell viability counter screen (AID 1963579); also: nearly all actives have a fitted effect of over 45% in size
Outline: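 Luminescent CellTiter-Glo read-out, 30 min at room temperature, gauged cytotoxicity in p53RE-bla cells exposed 16 h at 37 C to DMSO-dissolved compounds with metabolic activation by human liver microsomes and NADPH, each 0.5 mg/mL final.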

[9] = p53 small molecule agonists, cell-based qHTS assay with rat liver microsomes: qHTS cell viability counter screen (AID 1963580); also: nearly all actives have a fitted effect of over 45% in size
Outline: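 p53RE-bla HCT-116 cells (4,000/well) rested 5 h at 37 C, then given Tox21 compounds in DMSO with rat liver microsomes (0.5 mg/mL final) plus NADPH (0.5 mg/mL final) for 16 h at 37 C. Viability read by CellTiter-Glo luminescence after 30 min at room temperature.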

[10] = p53 small molecule agonists, cell-based qHTS assay: qHTS cell viability counter screen (AID 1963581); also: nearly all actives have a fitted effect of over 45% in size
Outline: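 HCT-116 p53RE-bla cells, 4,000/well, plated 5 h before compound pin transfer; 16 h at 37 C; bla substrate 2 h RT; then CellTiter-Glo, 30 min RT, luminescence.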

[11] = p53 small molecule agonists, cell-based qHTS assay (AID 1963582; active = well fitted activation curve with a large enough effect in the signal ratio in the repeat runs, not every such curve was filed as active; the % refers to the signal ratio)
Outline: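 Reporter line: p53RE-bla. Pre-incubation 5 h, 37 C, 5% CO2; compound (DMSO, pin tool) 16 h, 37 C; B/G FRET substrate 2 h RT; fluorescence intensity read.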

[12] = target: 5-hydroxytryptamine receptor 2A (Homo sapiens) (UniProt P28223); experiment: 5-hydroxytryptamine receptor 2A (HTR2A) small molecule antagonists, cell-based qHTS assay (AID 1963586); also: nearly all actives have a fitted effect of over 45% in size
Chain of 5-hydroxytryptamine receptor 2A (Homo sapiens) (P28223 whole entry, looked up): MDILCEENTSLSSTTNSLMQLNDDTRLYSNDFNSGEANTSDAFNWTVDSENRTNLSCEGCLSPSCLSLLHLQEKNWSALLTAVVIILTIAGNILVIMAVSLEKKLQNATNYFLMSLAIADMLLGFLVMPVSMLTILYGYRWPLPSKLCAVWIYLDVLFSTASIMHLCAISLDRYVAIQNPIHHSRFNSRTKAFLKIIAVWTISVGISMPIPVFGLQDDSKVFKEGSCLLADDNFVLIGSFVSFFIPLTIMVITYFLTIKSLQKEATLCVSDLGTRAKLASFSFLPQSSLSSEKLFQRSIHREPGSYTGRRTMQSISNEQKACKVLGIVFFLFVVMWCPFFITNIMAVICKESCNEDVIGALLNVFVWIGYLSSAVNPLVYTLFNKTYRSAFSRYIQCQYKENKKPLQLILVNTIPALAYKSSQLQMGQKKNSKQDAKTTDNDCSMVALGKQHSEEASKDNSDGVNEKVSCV
Outline: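 Antagonist-mode intracellular calcium assay: DOI (4 nM) added after 5 min compound pre-incubation at room temperature to dye-loaded HTR2A-CHO cells. Fluorescence followed for 3 min, sampled every second.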

[13] = target: 5-hydroxytryptamine receptor 2A (Homo sapiens) (UniProt P28223); experiment: 5-hydroxytryptamine receptor 2A (HTR2A) small molecule agonists, cell-based qHTS assay (AID 1963587); also: nearly all actives have a fitted effect of over 30% in size
Outline: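 HTR2A-CHO cells, plated 18 h at 37 C/5% CO2, dye-loaded 1 h at 37 C; compounds in DMSO added by pin tool (agonist mode). Intracellular calcium flux read as kinetic fluorescence on FDSS over 2 min at 1 s intervals.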

[14] = target: Muscarinic acetylcholine receptor M1 (Homo sapiens) (UniProt P11229); experiment: Cholinergic receptor muscarinic 1 (CHRM1) small molecule agonists, cell-based qHTS assay (AID 1963589); also: nearly all actives have a fitted effect of over 35% in size
Chain of Muscarinic acetylcholine receptor M1 (Homo sapiens) (P11229 whole entry, looked up): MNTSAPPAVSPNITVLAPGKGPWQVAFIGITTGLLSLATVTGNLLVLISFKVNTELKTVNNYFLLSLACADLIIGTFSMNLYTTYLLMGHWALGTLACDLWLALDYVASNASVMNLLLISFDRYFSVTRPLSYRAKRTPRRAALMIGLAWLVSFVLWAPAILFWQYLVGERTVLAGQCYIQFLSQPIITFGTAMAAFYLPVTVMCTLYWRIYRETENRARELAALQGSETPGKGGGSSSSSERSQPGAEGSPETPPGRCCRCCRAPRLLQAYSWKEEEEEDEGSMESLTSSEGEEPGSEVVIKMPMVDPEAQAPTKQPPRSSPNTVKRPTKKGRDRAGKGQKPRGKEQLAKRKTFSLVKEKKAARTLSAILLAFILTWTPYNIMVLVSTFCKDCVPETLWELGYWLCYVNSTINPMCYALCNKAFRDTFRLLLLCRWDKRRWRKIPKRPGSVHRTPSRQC
Outline: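 Human M1 in stable CHO line; 18 h plating, 1 h dye load 37 C; cpd added (agonist mode); Ca2+ fluorescence kinetic read, 1 s intervals; 15 conc, 3 runs.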

[15] = cAMP Responsive Elements (CRE) small molecule agonists, cell-based qHTS assay (AID 1963590)
Outline: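 HEK 293T CRE-bla, 2,000 cells/well, 18 h preincubation 37 C/5% CO2; cpds (DMSO) pinned, 3 h; LiveBLAzer B/G FRET substrate, 2 h RT.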

[16] = cAMP Responsive Elements (CRE) small molecule antagonists, cell-based qHTS assay (AID 1963591; active = well fitted inhibition curve with a large enough effect in the signal ratio in the repeat runs, not every such curve was filed as active; the % refers to the signal ratio)
Outline: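 Beta-lactamase reporter read by FRET substrate (LiveBLAzer B/G) after 2 h at room temperature. CRE-bla HEK293T cells had received compound plus 0.25 uM (final) NKH477 for 3 h at 37 °C.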

[17] = target: Beta-2 adrenergic receptor (Homo sapiens) (UniProt P07550); experiment: Adrenergic beta2 receptor (ADRB2) small molecule antagonists, cell-based qHTS assay (AID 1963592); also: series mostly up to about 92 µM; nearly all actives have a fitted effect of over 50% in size
Chain of Beta-2 adrenergic receptor (Homo sapiens) (P07550 whole entry, looked up): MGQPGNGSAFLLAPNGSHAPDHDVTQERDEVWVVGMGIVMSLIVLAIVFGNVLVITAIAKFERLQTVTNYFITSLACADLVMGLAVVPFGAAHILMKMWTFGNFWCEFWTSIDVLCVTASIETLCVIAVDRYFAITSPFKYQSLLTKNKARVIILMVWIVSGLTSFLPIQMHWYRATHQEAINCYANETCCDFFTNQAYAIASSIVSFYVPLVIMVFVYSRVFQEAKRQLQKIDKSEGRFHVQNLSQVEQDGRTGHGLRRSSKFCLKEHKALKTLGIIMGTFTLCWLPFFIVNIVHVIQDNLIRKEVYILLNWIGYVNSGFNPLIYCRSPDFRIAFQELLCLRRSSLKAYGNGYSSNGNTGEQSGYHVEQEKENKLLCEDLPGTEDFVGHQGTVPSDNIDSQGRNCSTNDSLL
Outline: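 Cells (CHO, stable ADRB2 overexpression) incubated 18-20hr at 37C; compounds added from DMSO; agonist mix (1nM isoproterenol, 100uM IBMX, 25uM Ro-20-1724) added; 0.5hr RT; d2-cAMP and anti-cAMP-cryptate added; 1hr RT; 665/615 nm read.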

[18] = target: D(2) dopamine receptor (Homo sapiens) (UniProt P14416); experiment: Dopamine D2 receptor (DRD2) small molecule agonists, cell-based qHTS assay (AID 1963594); also: nearly all actives have a fitted effect of over 35% in size
Chain of D(2) dopamine receptor (Homo sapiens) (P14416 whole entry, looked up): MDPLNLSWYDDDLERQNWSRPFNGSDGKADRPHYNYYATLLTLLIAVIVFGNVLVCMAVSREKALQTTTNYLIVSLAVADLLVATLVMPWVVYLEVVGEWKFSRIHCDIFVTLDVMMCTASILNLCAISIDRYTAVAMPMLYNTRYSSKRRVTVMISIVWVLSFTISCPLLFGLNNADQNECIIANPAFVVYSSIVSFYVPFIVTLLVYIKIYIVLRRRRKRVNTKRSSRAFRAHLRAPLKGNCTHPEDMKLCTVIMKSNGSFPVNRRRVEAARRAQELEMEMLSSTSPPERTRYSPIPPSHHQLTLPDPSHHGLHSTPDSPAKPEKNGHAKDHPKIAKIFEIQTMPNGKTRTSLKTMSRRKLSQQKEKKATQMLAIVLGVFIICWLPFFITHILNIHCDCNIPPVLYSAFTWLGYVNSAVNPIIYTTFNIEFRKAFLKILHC
Outline: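 HEK293 cells stably expressing DRD2 were cultured 24 h at 37 C, then given Ro20-1724 (0.1 mM final) and compounds for 10 min at room temperature. NKH477 (200nM) was then added for 30 min. cAMP was read by HTRF.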

[19] = target: D(2) dopamine receptor (Homo sapiens) (UniProt P14416); experiment: Dopamine D2 receptor (DRD2) small molecule antagonists, cell-based qHTS assay (AID 1963595; active = well fitted inhibition curve with a large enough effect in the signal ratio in the repeat runs, with a control signal flat; the % refers to the signal ratio)
Outline: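 HEK293 cells stably expressing DRD2 were preincubated with 0.1 mM Ro20-1724, then with compound for 10 min at room temperature. Cells were stimulated with 200 nM NKH477 plus 12 nM quinpirole for 30 min, and cAMP was read by HTRF.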

[20] = target: Muscarinic acetylcholine receptor M1 (Homo sapiens) (UniProt P11229); experiment: Cholinergic receptor muscarinic 1 (CHRM1) small molecule antagonists, cell-based qHTS assay (AID 1963588); also: nearly all actives have a fitted effect of over 40% in size
Outline: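 CHRM1-CHO calcium-flux assay, antagonist mode. Cells were seeded 18 h, dye-loaded 1 h at 37 C and given compound for 5 min at RT, then acetylcholine was added at 50nM. FDSS fluorescence was read 3 min; 15 concentrations, three runs.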

Measured: Potency

C[Si](C)O[Si](C)C
inactive: [1] | [2] | [3] | [4] | [5] | [6] | [7] | [8] | [9] | [10] | [11] | [12] | [13] | [14] | [15] | [16] | [17] | [18] | [19]

NNC(=O)c1cccc(C(=O)NN)c1
inactive: [1] | [2] | [3] | [4] | [5] | [6] | [7] | [8] | [9] | [10] | [11] | [12] | [13] | [14] | [15] | [16] | [17] | [18]

Nc1ncnc2c1ncn2Cc1c(F)cccc1Cl
inactive: [1] | [2] | [3] | [4] | [5] | [6] | [7] | [8] | [9] | [10] | [11] | [12] | [13] | [14] | [15] | [16] | [17] | [19]

Cc1ccc(CO)cc1
inactive: [1] | [2] | [3] | [4] | [5] | [6] | [7] | [8] | [9] | [10] | [11] | [12] | [13] | [15] | [16] | [18] | [19]

O=C(O)/C=C/c1ccc(Cn2ccnc2)cc1
inactive: [1] | [2] | [3] | [4] | [5] | [6] | [7] | [8] | [9] | [10] | [11] | [12] | [20] | [14] | [15] | [16] | [17] | [18]

CCCCN(CCO)CCO
inactive: [1] | [2] | [3] | [4] | [5] | [6] | [7] | [8] | [9] | [10] | [11] | [12] | [13] | [14] | [15] | [16] | [17] | [18] | [19]

CC(C)[C@@H]1CC[C@@H](C)CC1=O
inactive: [1] | [2] | [3] | [4] | [5] | [6] | [7] | [8] | [9] | [10] | [11] | [12] | [13] | [14] | [15] | [16] | [17] | [18] | [19]

CC1(C)Oc2ccc(C#N)cc2[C@@H](N2CCCC2=O)[C@@H]1O
inactive: [1] | [2] | [3] | [4] | [5] | [6] | [7] | [8] | [9] | [10] | [11] | [12] | [13] | [20] | [15] | [17] | [18] | [19]

O=C(O)[C@@H]1[C@H]2C[C@H]3c4[nH]c5ccccc5c4CCN3C[C@@H]2CC[C@@H]1O
inactive: [1] | [2] | [3] | [4] | [5] | [6] | [7] | [8] | [9] | [10] | [11] | [12] | [20] | [14] | [15] | [16] | [17] | [18]

Fc1c(F)c(F)c(Br)c(F)c1F
inactive: [1] | [2] | [3] | [4] | [5] | [6] | [7] | [8] | [9] | [10] | [11] | [12] | [13] | [20] | [15] | [16] | [17] | [18] | [19]

O=C(O)c1cccc(C[C@@H]2COc3ccc(OCc4nc5cc(F)ccc5s4)cc3[C@@H]2O)c1
inactive: [1] | [2] | [3] | [4] | [5] | [6] | [7] | [8] | [9] | [10] | [11] | [12] | [20] | [14] | [15] | [16] | [17] | [18]

NCCNCCO
inactive: [1] | [2] | [3] | [4] | [5] | [6] | [7] | [8] | [9] | [10] | [11] | [13] | [20] | [14] | [15] | [16] | [17] | [18] | [19]

Cc1ccc(S(=O)(=O)NC(=O)NC2CCCC2)cc1
inactive: [1] | [2] | [3] | [4] | [5] | [6] | [7] | [8] | [9] | [10] | [11] | [12] | [20] | [14] | [15] | [16] | [17] | [18] | [19]

CCC(O)CO (stereo unspecified)
inactive: [1] | [2] | [3] | [4] | [5] | [6] | [7] | [8] | [9] | [10] | [11] | [12] | [20] | [14] | [15] | [16] | [17] | [18] | [19]

CC(C)C1CCC(O)CC1 (stereo unspecified)
inactive: [1] | [2] | [3] | [4] | [5] | [6] | [7] | [8] | [9] | [10] | [11] | [12] | [20] | [14] | [16] | [17] | [18] | [19]
